In the supplement of paper PMC10849652:
About 7,900 targets were measured; listed, in parts, are those with a hit and a random draw of the rest. About 0.6% of all pairs of compound and target were hits. A number with no mark means an inactive call.

compound: C=CC(=O)N1CCC[C@@H](n2nc(-c3ccc(Oc4ccccc4)cc3)c3c(N)ncnc32)C1 [ibrutinib]; assay: log2 fold change, soluble protein after heating vs DMSO (PISA); higher = thermal stabilisation; K562 cells, 10 uM, 30 min; active = over 0.2 and 3.5 SD of the protein, either way, in both replicates (recomputed)
Procedure, shortened: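 K562 cells at 2×10^6 cells/mL were given 10 μM compound for 30 min. Aliquots then went through 3 min of heating across 48°C-58°C, were pooled, and were extracted in PBS with 0.5% NP-40 at 4°C, and the supernatant after 21,000xg for 90 min was quantified by TMTpro 16plex LC-MS/MS with channel sums equalised. Thermal stability relative to control samples, from duplicates, is given as log2 fold change.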

Chain of UniProt Q8N1F8 (Q8N1F8 whole entry, looked up): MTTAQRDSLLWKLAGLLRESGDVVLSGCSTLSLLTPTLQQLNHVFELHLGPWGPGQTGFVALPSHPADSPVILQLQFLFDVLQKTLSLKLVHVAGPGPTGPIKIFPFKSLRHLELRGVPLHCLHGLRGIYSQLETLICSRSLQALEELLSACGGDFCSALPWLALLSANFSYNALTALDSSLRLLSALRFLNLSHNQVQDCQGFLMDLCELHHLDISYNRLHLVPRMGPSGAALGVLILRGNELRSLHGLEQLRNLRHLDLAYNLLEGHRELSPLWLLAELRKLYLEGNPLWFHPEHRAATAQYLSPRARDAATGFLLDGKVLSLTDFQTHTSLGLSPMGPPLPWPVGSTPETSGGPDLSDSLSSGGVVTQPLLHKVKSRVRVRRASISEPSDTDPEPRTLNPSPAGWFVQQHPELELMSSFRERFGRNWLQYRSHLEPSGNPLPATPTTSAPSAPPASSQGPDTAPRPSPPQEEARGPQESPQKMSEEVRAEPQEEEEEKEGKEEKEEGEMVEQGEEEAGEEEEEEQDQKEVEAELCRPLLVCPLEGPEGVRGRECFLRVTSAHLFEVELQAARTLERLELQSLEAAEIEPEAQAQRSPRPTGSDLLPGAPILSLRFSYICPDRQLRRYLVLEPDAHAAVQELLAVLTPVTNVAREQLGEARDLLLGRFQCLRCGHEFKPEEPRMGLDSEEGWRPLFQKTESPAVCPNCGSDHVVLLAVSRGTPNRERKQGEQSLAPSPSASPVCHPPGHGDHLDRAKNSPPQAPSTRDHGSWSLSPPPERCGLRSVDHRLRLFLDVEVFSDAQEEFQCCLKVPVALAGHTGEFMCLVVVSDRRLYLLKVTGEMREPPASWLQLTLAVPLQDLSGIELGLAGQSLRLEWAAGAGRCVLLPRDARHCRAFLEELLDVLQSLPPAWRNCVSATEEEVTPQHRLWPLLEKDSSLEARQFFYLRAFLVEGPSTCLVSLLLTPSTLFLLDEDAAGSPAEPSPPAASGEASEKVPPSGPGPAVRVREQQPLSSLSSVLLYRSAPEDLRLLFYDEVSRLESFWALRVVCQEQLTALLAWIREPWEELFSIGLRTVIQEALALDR
Chain of UniProt Q6P1M0 (Q6P1M0 whole entry, looked up): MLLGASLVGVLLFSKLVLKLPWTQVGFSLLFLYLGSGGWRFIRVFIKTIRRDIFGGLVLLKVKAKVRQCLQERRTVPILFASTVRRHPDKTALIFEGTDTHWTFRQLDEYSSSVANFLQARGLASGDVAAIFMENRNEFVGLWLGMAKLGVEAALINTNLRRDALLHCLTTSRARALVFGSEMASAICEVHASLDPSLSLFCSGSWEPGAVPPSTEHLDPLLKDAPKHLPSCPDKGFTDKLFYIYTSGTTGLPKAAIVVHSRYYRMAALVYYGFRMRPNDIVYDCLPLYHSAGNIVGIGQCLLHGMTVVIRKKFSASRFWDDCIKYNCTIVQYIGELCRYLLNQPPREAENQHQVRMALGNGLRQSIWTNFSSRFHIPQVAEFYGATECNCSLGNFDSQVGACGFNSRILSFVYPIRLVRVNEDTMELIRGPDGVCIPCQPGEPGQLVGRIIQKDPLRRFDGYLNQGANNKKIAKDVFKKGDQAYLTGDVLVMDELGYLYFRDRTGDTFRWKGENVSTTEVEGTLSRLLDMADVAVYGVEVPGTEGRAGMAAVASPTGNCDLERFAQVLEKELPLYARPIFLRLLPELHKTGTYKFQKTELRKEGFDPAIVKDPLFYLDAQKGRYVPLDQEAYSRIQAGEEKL
Chain of UniProt Q969G3 (Q969G3 whole entry, looked up): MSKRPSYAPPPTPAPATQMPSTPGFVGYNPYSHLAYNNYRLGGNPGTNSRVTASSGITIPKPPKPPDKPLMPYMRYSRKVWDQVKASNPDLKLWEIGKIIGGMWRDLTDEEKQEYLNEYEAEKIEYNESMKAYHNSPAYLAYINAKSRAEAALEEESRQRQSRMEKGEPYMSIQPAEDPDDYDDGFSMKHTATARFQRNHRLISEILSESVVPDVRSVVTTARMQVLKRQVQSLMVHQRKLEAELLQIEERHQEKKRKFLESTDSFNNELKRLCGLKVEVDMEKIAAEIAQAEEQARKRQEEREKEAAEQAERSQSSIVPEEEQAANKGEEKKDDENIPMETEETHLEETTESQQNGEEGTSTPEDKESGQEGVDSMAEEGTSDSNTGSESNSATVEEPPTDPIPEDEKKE
Chain of UniProt Q9Y5L4 (Q9Y5L4 whole entry, looked up): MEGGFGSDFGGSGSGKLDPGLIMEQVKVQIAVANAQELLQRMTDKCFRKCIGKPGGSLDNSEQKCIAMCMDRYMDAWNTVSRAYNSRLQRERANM
Chain of UniProt Q08170 (Q08170 whole entry, looked up): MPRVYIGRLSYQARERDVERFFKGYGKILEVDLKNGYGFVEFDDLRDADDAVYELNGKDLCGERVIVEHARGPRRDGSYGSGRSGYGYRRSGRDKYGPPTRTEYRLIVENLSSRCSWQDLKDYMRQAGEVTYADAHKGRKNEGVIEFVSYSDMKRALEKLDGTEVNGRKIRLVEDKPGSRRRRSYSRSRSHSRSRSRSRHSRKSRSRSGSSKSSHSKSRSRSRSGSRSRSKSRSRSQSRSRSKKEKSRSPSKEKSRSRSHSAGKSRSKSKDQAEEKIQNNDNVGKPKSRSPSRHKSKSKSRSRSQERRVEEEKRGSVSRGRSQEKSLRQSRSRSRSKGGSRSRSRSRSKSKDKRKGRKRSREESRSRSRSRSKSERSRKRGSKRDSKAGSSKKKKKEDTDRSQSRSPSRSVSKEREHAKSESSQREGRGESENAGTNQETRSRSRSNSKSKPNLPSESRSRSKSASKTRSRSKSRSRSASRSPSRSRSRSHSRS
Chain of UniProt Q9H2K8 (Q9H2K8 whole entry, looked up): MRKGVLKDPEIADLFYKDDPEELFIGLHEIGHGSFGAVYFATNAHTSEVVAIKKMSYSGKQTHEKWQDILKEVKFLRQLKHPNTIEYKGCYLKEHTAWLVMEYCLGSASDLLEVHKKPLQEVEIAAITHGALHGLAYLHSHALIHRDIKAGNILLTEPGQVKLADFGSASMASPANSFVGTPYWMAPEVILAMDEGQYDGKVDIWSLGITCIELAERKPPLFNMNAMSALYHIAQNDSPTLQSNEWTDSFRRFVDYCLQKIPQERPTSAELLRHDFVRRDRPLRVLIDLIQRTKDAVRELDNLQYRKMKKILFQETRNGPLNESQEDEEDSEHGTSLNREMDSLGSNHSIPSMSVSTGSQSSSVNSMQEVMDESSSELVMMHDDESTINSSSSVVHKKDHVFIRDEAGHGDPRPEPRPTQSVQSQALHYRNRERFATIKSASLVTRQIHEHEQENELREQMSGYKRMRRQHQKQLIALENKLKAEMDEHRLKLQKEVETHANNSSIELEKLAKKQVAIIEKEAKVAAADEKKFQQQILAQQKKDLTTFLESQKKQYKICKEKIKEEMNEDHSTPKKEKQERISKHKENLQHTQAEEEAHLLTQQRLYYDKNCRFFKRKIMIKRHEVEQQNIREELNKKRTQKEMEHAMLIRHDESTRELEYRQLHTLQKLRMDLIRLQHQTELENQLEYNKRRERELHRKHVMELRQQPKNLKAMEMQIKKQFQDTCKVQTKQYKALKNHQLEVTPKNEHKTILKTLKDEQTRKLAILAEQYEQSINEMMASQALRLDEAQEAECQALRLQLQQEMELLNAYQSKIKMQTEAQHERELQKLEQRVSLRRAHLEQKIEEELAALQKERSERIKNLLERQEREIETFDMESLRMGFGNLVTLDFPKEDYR
Chain of UniProt Q13247 (Q13247 whole entry, looked up): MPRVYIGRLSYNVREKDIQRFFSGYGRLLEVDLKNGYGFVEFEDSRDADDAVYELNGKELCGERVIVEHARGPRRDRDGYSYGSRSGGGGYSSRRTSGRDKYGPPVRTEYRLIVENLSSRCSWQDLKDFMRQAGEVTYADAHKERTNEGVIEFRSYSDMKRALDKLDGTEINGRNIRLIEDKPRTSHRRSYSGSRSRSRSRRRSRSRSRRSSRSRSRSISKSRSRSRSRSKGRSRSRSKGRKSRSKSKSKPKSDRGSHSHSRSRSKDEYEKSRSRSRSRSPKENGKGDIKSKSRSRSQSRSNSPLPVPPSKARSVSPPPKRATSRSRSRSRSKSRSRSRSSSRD
Chain of UniProt Q8N357 (Q8N357 whole entry, looked up): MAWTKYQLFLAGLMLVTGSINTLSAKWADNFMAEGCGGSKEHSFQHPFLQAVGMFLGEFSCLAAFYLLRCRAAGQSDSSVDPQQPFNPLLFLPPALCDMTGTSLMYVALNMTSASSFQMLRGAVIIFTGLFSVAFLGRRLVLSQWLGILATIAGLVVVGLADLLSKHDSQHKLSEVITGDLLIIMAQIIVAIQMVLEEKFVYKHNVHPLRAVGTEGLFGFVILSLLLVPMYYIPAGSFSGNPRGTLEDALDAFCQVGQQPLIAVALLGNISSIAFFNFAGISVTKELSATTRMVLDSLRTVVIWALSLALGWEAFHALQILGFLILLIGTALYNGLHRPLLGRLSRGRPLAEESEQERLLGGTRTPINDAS
Chain of UniProt O95772 (O95772 whole entry, looked up): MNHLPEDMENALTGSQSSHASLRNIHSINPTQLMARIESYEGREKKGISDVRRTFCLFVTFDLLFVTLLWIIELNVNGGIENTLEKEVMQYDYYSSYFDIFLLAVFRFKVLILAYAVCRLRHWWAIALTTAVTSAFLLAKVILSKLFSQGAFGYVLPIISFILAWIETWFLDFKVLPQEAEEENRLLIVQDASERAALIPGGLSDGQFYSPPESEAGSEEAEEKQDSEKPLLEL
Chain of UniProt Q96BZ9 (Q96BZ9 whole entry, looked up): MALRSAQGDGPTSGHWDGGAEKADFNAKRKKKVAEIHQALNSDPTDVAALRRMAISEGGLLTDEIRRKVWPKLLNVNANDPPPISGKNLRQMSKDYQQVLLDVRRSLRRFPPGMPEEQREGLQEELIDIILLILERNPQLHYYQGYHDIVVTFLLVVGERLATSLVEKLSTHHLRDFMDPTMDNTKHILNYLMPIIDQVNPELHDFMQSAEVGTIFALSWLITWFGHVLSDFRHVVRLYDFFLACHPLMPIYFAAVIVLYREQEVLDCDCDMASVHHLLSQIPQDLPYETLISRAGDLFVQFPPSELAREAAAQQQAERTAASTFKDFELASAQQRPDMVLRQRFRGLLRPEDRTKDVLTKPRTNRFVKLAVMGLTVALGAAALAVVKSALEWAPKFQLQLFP

| Target | log2 fold change |
| --- | --- |
| STK38 (UniProt Q15208) | -0.073 |
| TBC1D24 (UniProt Q9ULP9) | 0.022 |
| SMARCA4 (UniProt P51532) | -0.136 |
| TAOK3 (UniProt Q9H2K8) | 0.002 |
| SP100 isoform 4 (UniProt P23497) | -0.012 |
| SLC35B4 (UniProt Q969S0) | 0.023 |
| TBRG4 (UniProt Q969Z0) | 0 |
| TIMM10B (UniProt Q9Y5J6) | -0.008 |
| SMIM20 isoform 2 (UniProt Q8N5G0) | -0.01 |
| SPTBN4 (UniProt Q9H254) | 0.1 |
| TGFBI (UniProt Q15582) | 0.149 |
| STARD3NL (UniProt O95772) | -0.023 |
| TJP1 (UniProt Q07157) | 0.03 |
| TANGO6 (UniProt Q9C0B7) | -0.077 |
| TANK (UniProt Q92844) | 0.087 |
| SUOX (UniProt P51687) | -0.007 |
| SNRNP40 (UniProt Q96DI7) | 0.045 |
| SNX11 (UniProt Q9Y5W9) | 0.13 |

| Target | log2 fold change |
| --- | --- |
| TIMM13 (UniProt Q9Y5L4) | 0.012 |
| TATDN2 (UniProt Q93075) | 0.072 |
| SRSF9 (UniProt Q13242) | 0.106 |
| SLC35F6 (UniProt Q8N357) | -0.002 |
| SMCHD1 (UniProt A6NHR9) | -0.007 |
| SP3 (UniProt Q02447) | 0.003 |
| TBC1D20 isoform 3 (UniProt Q96BZ9) | 0.004 |
| SYK (UniProt P43405) | 0.056 |
| TIMM29 (UniProt Q9BSF4) | 0.024 |
| SMARCE1 (UniProt Q969G3) | 0.185 |
| SRSF6 (UniProt Q13247) | -0.072 |
| SRSF4 (UniProt Q08170) | 0.069 |
| SULT1A1 (UniProt P50225) | 0.044 |
| SLC27A4 (UniProt Q6P1M0) | 0.022 |
| SSB (UniProt P05455) | -0.038 |
| TLK2 isoform 2 (UniProt Q86UE8) | -0.011 |
| TMBIM1 (UniProt Q969X1) | 0.037 |
| STK11IP (UniProt Q8N1F8) | 0.027 |
